In test [1] the target is bovine Estrogen Receptor (ER), ESR1 (gene 407238) (UniProt P49884). Briefly: NVS_NR_bER: NovaScreen (NVS) Nuclear Receptor Binding Assay for bovine Estrogen Receptor (ER) (AID 2283345).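 Also: actives lower the bound radioligand count which means they displace the ER ligand.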 A digest of the protocol:
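Scintillation counting of displaced radioligand gave the readout; bovine uterine membrane extract supplied the receptor. Measured 18 h post-dose, normalized to DMSO baseline. Single 25 uM duplicate screen preceded concentration-response follow-up.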

In test [2] the target is chimpanzee Androgen Receptor (AR), AR (gene 747460) (UniProt O97775). The test is described as follows: NVS_NR_cAR: NovaScreen (NVS) Nuclear Receptor Binding Assay for chimpanzee Androgen Receptor (AR) (AID 2283346).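 Also: radioligand displacement from AR measured by scintillation counting in a cell-free assay.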 A digest of the protocol:
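Cell-free radioligand displacement using receptor protein extracted from Sf9/Sf21 cells; bound radioligand measured by scintillation counting 72 hours after chemical dosing. Loss of signal versus DMSO baseline indicates binding; primary screen single-concentration in duplicate at 25 uM, actives followed in concentration series.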

Test [3] deals with Estrogen receptor (Homo sapiens) (UniProt P03372). Briefly: OT_ER_ERaERa_1440: Odyssey Thera (OT) 24-hour HEK293T Protein-Complementation Assay for Estrogen Receptor-alpha/-alpha Homodimer (AID 2283349).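 Also: hits raise fluorescence above DMSO for agonists and antagonists alike.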 Put shortly:
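Stably transfected HEK293T; ERα LBD homodimer PCA. 24 h dosing, fluorescence intensity read, gain-of-signal vs DMSO.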

For test [4] the target is unchanged. Briefly: OT_ER_ERaERa_0480: Odyssey Thera (OT) 8-hour HEK293T Protein-Complementation Assay for Estrogen Receptor-alpha/-alpha Homodimer (AID 2283351).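 Also: rise in fluorescence from reassembled reporter fragments on ERα LBD homodimer in nucleus or whole cell.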 A digest of the protocol: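 Read-out: fluorescence intensity rise relative to DMSO, nuclear for agonists, nuclear plus cytoplasmic for antagonists. Construct is the ERα LBD (aa 310-547) homodimer fragment-complementation pair, stably expressed in HEK293T; exposure 8 h.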

Test [5] concerns the target Androgen Receptor/SRC-1 Co-activator, AR (gene 367) (UniProt P10275). The test is described as follows: OT_AR_ARSRC1_0960: Odyssey Thera (OT) 16-hour HEK293T Protein-Complementation Assay for Androgen Receptor/SRC-1 Co-activator (AID 2283353).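 Also: actives raise the signal above DMSO so potency reflects increased AR and SRC-1 complex.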 Put shortly: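 Readout: 488 nm nuclear-to-cytoplasmic fluorescence ratio from imaging of at least 400 cells per image, 16 h post-dose. Reporter is Venus YFP complementation between AR and SRC-1 fusions, stably expressed in HEK293T; activity scored upward relative to DMSO.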

Test [6] shares this target. The test is described as follows: OT_AR_ARSRC1_0480: Odyssey Thera (OT) 8-hour HEK293T Protein-Complementation Assay for Androgen Receptor/SRC-1 Co-activator (AID 2283354).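 Also: hits raise the complementation signal above DMSO so AC50 marks enhancers.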 A digest of the protocol: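 After 8 h dosing, stably expressing HEK293T cells with split-Venus AR/SRC-1 fusions were imaged (488, 635nm). The 488nm N/C ratio per image gave the endpoint, analysed in the positive direction against DMSO.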

Test [7] concerns the target Estrogen receptor (Homo sapiens) + Estrogen receptor beta (Homo sapiens) (UniProt P03372+Q92731). The test is described as follows: OT_ER_ERaERb_1440: Odyssey Thera (OT) 24-hour HEK293T Protein-Complementation Assay for Estrogen Receptor-alpha/-beta Homodimer (AID 2283356).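 Also: heteromer of ER alpha and ER beta binding domains; hits raise reporter fluorescence and both agonists and antagonists give an increase.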 Put shortly:
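24 h exposure; HEK293T PCA cells with ERα/ERβ LBD fragments; signal rise in nuclear or whole-cell fluorescence over vehicle.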

For the next test, the target named is PGR (gene 5241) (UniProt P06401). Briefly: NVS_NR_hPR: NovaScreen (NVS) Nuclear Receptor Binding Assay for human Progestron Receptor (PR) (AID 2283360). A digest of the protocol: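 T47D lysate; tritiated or iodinated radioligand; scintillation count at 18 h. DMSO = negative control/baseline. Primary: 25 uM, duplicate. Secondary: concentration series for actives.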

The target of test [8] is rat Androgen Receptor (AR), Ar (gene 24208) (UniProt P15207). Briefly: NVS_NR_rAR: NovaScreen (NVS) Nuclear Receptor Binding Assay for rat Androgen Receptor (AR) (AID 2283366). A digest of the protocol:
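Actives from a duplicate single-concentration (25 uM) primary run went on to concentration series. Displacement of radioligand was counted by filtration and scintillation, 18 h post-dose, using prostate extracts from testosterone-pretreated rats, with DMSO as baseline.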

The target in test [9] is Estrogen receptor beta (Homo sapiens) (UniProt Q92731). The test is described as follows: OT_ER_ERbERb_0480: Odyssey Thera (OT) 8-hour HEK293T Protein-Complementation Assay for Estrogen Receptor-beta/-beta Homodimer (AID 2283357).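 Also: active means signal gain over DMSO baseline.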 Put shortly: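 Fluorescence gain from complemented reporter fragments on ER-beta LBD homodimer in HEK293T was quantified against DMSO controls after 8 h treatment, fixation in 4% formaldehyde and Draq5 staining.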

Test [10] addresses Estrogen receptor (Homo sapiens) (UniProt P03372). The test is described as follows: NVS_NR_hER: NovaScreen (NVS) Nuclear Receptor Binding Assay for human Estrogen Receptor (ER) (AID 2283348). Put shortly:
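Radiodetection of ligand displacement in a lysate-based, cell-free format using MCF7 extracts, read at 18 hours. Duplicate 25 uM primary testing, then concentration series for actives.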

The target of test [11] is Retinoic acid receptor alpha (Homo sapiens) (UniProt P10276). Briefly: NVS_NR_hRAR_Antagonist: NovaScreen (NVS) Nuclear Receptor Binding Assay for human Retinoic Acid Alpha Receptor Antagonism (RAR) (AID 2283358). Put shortly:
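Chemicals were first tested in duplicate at 25 uM, then actives in concentration series, in a cell-free TR-FRET antagonist binding format. Measurements were taken 2 hours after dosing and loss of signal was evaluated against DMSO controls.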

Test [12] concerns the target human Peroxisome Proliferator-activated Receptor alpha (PPARa), PPARA (gene 5465) (UniProt Q07869). Briefly: NVS_NR_hPPARa: NovaScreen (NVS) Nuclear Receptor Binding Assay for human Peroxisome Proliferator-activated Receptor alpha (PPARa) (AID 2283359).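 Also: activity means loss of TR-FRET signal versus DMSO baseline.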 Put shortly: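 One-hour incubation, cell-free extracted protein, TR-FRET binding readout; signal loss vs DMSO scored. Screen: 25 uM duplicates, confirmatory dose series for actives.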

Test [13] has as its target Retinoic acid receptor alpha (Homo sapiens) (UniProt P10276). Briefly: NVS_NR_hRARa_Agonist: NovaScreen (NVS) Nuclear Receptor Binding Assay for human Retinoic Acid Alpha Receptor Agonism (RAR) (AID 2283361). Put shortly: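 Compounds screened at 25 uM, duplicate, then in concentration series if active. Detection: TR-FRET gain of signal versus DMSO after 2 h with cell-free extracted RARα.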

Test [14] deals with Glucocorticoid receptor (Homo sapiens) (UniProt P04150). The test is described as follows: NVS_NR_hGR: NovaScreen (NVS) Nuclear Receptor Binding Assay for human Glucocorticoid Receptor (GR) (AID 2283363).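 Also: activity is loss of specific radioligand binding signal relative to DMSO.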 A digest of the protocol:
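Single-readout cell-free binding: radioligand plus extracted receptor, 16-hour dosing, filter radiodetection; 25 uM duplicate primary, concentration series secondary.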

Test [15] addresses rat Mineralocorticoid Receptor (MR), Nr3c2 (gene 25672) (UniProt P22199). The test is described as follows: NVS_NR_rMR: NovaScreen (NVS) Nuclear Receptor Binding Assay for rat Mineralocorticoid Receptor (MR) (AID 2283355). A digest of the protocol:
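Single-concentration duplicate screen (25 uM) of radioligand binding in adrenalectomized rat brain supernatant; scintillation detection 24 h after dosing. Positive and negative controls ran on each plate, and confirmed actives went to concentration-response.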

For test [16], the target named is human Thyroid Receptor Alpha (TRa), THRA (gene 7067) (UniProt P10827). Briefly: NVS_NR_hTRa_Antagonist: NovaScreen (NVS) Nuclear Receptor Binding Assay for human Thyroid Receptor Alpha Antagonism (TRa) (AID 2283362).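 Also: activity is loss of signal relative to DMSO baseline.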 A digest of the protocol: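 In this biochemical format, receptor protein is dosed with chemical and read after 1 hour via AlphaLISA. Decreases from the DMSO baseline indicate antagonist activity; screening used 25 uM in duplicate before concentration-response confirmation.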

The target of test [17] is guinea pig Sigma Receptor, Non-selective Binding, SIGMAR1 (gene 100135589) (UniProt Q60492). The test is described as follows: NVS_OR_gSIGMA_NonSelective: NovaScreen (NVS) Nuclear Receptor Binding Assay for guinea pig Sigma Receptor, Non-selective Binding (AID 2283367). Put shortly: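 Test chemicals were screened in duplicate at 25 uM, then in concentration series if active, against radioligand binding to guinea pig brain membranes; filtration and scintillation counting at 1 h measured remaining bound ligand.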

For test [18], the system named is guinea pig Dopamine Transporter (DAT), gene 100714898. The test is described as follows: NVS_TR_gDAT: NovaScreen (NVS) Transporter Assay for guinea pig Dopamine Transporter (DAT) (AID 2283369).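 Also: active compounds lower bound radioligand signal relative to DMSO.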 Put shortly:
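Primary pass: duplicate wells at 25 uM, threshold e.g. 30% inhibition. Follow-up: singleton concentration-response, highest 50 uM. Radioligand binding on guinea pig striatal membranes, 2 h, filtration scintillation detection.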

The results in this text go back to PubChem BioAssay (EPA / NIEHS).

Inconclusive results are not listed. The source made the active and inactive calls. The calls were made as follows: active = hit-call score of the fitted dose curve at least 0.9, where 1 is the maximum; inconclusive = response in the unintended direction; inactive = score below 0.9.

As a reminder, the AC50 is the midpoint of the concentration-response curve, whichever way the signal moves.

Sequence of rat Androgen Receptor (AR), Ar (gene 24208) (P15207 whole entry, looked up): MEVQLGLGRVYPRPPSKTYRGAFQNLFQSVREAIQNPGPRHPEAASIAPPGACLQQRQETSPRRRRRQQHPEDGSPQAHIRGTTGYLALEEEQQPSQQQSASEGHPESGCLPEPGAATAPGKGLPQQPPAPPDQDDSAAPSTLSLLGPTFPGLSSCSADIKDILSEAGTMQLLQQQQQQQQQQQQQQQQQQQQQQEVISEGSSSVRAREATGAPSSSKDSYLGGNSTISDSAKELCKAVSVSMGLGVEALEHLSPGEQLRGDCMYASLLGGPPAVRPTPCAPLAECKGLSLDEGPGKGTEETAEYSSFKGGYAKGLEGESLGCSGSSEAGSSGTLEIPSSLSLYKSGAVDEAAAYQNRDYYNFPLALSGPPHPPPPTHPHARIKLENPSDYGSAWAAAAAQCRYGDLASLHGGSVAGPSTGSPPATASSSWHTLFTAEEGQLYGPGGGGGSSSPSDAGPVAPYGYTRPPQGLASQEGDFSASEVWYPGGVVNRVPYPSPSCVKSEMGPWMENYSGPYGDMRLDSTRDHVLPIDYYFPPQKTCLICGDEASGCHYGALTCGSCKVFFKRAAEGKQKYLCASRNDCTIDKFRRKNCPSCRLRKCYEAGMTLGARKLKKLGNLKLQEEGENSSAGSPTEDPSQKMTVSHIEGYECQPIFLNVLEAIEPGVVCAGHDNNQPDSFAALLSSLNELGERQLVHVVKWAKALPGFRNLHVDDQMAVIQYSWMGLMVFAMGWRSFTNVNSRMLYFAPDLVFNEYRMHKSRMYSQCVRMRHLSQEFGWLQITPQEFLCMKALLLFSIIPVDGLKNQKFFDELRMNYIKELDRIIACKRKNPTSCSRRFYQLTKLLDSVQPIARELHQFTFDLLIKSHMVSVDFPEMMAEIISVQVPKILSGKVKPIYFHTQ
Sequence of Glucocorticoid receptor (Homo sapiens) (P04150 whole entry, looked up): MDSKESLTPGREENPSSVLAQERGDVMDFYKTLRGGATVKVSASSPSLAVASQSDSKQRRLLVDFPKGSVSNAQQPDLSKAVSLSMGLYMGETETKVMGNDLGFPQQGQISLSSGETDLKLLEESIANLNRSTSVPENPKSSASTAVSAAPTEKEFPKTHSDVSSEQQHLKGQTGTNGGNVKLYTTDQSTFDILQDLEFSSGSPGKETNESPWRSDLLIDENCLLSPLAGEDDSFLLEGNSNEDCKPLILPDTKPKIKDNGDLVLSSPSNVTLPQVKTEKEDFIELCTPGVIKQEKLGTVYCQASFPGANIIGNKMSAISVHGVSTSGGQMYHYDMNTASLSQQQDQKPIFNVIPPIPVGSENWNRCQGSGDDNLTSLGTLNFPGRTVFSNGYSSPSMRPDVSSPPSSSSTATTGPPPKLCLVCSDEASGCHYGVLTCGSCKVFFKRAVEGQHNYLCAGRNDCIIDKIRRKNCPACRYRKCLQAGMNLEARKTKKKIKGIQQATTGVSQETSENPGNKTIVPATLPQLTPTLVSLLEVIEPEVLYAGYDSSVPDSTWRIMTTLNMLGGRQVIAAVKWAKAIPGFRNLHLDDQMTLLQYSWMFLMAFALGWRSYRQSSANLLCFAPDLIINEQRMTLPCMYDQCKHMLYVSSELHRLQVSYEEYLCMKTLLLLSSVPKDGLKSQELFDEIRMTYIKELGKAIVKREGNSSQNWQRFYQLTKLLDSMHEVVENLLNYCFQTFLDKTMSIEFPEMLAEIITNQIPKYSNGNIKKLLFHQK
Sequence of PGR (gene 5241) (P06401 whole entry, looked up): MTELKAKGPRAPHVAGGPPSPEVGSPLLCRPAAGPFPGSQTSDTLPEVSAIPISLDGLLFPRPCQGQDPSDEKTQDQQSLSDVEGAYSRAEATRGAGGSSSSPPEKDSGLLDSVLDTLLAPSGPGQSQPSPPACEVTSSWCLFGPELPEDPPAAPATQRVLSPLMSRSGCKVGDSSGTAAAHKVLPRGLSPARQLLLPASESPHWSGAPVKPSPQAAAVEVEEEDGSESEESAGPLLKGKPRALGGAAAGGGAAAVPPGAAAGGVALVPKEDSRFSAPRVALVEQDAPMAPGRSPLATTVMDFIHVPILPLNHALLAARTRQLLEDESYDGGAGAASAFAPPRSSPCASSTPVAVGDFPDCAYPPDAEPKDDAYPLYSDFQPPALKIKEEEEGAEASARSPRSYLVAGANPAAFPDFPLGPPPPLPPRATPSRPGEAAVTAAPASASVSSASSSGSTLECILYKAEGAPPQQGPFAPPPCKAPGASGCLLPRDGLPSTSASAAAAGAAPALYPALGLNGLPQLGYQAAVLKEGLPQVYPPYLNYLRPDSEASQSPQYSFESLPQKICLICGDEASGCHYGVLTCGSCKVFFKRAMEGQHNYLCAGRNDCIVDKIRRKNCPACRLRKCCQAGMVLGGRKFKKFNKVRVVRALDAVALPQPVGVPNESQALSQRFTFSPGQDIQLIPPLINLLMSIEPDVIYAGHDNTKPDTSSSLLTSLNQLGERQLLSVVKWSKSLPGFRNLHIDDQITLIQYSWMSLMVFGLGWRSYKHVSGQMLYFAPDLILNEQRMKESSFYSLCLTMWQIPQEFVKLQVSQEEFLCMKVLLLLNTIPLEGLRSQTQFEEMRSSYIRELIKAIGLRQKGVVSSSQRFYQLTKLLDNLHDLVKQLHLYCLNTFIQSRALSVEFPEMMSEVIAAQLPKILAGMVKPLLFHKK
Sequence of bovine Estrogen Receptor (ER), ESR1 (gene 407238) (P49884 whole entry, looked up): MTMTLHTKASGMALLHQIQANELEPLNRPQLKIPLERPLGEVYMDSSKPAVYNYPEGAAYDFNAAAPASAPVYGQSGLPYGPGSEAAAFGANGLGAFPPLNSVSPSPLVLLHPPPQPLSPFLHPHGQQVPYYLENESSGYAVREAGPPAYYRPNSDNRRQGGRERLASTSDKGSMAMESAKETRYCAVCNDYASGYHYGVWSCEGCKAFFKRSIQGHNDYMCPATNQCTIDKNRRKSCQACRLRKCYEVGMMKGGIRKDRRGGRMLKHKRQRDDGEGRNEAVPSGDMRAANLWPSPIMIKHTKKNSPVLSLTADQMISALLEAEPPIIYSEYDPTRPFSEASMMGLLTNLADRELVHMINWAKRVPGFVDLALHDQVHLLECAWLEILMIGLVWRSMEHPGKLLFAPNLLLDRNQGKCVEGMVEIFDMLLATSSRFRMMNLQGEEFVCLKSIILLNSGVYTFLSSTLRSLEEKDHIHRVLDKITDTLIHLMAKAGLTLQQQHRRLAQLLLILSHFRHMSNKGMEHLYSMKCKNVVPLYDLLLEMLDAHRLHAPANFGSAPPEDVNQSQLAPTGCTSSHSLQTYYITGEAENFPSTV
Sequence of chimpanzee Androgen Receptor (AR), AR (gene 747460) (O97775 whole entry, looked up): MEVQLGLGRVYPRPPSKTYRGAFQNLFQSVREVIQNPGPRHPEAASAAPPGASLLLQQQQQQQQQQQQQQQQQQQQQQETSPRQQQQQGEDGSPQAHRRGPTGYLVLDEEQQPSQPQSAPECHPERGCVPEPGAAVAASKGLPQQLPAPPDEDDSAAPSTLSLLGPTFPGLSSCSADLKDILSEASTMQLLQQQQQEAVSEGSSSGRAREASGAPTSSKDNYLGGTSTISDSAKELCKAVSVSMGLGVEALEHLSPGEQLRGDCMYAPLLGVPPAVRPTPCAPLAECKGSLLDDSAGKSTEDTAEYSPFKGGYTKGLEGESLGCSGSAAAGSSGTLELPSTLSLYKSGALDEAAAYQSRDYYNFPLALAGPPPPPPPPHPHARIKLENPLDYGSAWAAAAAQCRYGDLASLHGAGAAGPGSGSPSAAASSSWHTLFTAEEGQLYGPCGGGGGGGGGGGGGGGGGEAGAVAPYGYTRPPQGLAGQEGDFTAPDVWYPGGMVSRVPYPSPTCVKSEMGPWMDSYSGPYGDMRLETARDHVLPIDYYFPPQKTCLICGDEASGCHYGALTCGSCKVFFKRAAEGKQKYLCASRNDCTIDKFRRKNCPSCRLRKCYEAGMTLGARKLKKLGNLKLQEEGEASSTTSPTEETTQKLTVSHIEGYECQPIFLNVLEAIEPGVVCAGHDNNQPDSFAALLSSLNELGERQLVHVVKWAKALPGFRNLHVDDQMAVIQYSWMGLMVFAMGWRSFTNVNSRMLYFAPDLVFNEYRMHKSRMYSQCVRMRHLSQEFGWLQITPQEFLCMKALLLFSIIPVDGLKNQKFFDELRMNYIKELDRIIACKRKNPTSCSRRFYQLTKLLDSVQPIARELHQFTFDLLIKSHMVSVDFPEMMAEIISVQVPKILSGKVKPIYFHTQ
Sequence of Estrogen receptor (Homo sapiens) (P03372 whole entry, looked up, the tested form may be a part): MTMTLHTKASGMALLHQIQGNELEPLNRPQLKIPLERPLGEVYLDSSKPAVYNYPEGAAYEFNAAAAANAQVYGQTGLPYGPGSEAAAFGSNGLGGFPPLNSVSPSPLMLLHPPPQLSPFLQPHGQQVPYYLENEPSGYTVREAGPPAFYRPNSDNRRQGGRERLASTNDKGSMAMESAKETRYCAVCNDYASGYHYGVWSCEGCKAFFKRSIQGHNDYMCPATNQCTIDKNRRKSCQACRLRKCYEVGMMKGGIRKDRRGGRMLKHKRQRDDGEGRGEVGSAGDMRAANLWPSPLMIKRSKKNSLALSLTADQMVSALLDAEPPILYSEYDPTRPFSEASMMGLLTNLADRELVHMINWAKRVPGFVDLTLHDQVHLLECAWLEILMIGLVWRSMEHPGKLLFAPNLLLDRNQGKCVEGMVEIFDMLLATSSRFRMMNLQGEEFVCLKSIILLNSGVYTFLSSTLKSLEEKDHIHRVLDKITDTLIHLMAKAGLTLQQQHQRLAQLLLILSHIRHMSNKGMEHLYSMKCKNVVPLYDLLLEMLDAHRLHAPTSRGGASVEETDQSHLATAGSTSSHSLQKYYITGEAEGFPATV
Sequence of guinea pig Sigma Receptor, Non-selective Binding, SIGMAR1 (gene 100135589) (Q60492 whole entry, looked up): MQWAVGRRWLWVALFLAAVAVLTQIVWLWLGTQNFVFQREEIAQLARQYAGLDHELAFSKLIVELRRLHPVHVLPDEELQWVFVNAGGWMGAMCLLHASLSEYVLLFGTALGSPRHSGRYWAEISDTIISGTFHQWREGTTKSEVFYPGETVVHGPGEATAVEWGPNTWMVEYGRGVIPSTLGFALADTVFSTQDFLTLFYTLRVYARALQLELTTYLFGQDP

As for `O=C(CCl)Nc1ccccc1`, the molecule was classed as inactive in test [1], in test [2], in test [3], in test [4] and in [7]. The figures for the AC50 in [5] and in test [6] were 28.2 µM (active) and 59.5 µM (active), respectively.

For `OC(Cc1ccccc1Cl)(Cn1[nH]cnc1=S)C1(Cl)CC1` (configuration not stated), the call (in test [2]; with PGR (gene 5241); in [8]) was inactive.

On to `Oc1c(Br)cc(Br)cc1Br`, for which the result in [1], in test [3], in test [4], in test [7] and in test [9] was inactive.

Regarding `Cc1cc(SCc2sc(-c3ccc(C(F)(F)F)c(F)c3)nc2C)ccc1OCC(=O)O`, the molecule was classed as inactive in test [1] and in test [10].

In the case of `C=CC(=O)[O][Sn]([CH2]CCC)([CH2]CCC)[CH2]CCC`, the molecule was called inactive in test [1] and in test [10].

`Nc1c(Oc2ccccc2)cc(O)c2c1C(=O)c1ccccc1C2=O`: the call in test [2] and in [8] was inactive.

For `[F][Sn]([c]1ccccc1)([c]1ccccc1)[c]1ccccc1`, in test [1], the molecule was classed as inactive.

`CC(C)=CC1C(C(=O)OCc2cccc(Oc3ccccc3)c2)C1(C)C` (configuration not stated): the outcome in [2], in [3], in [4], in test [7] and in [9] was inactive.

For `CCC[CH2][Sn]([Cl])([Cl])[CH2]CCC`, the AC50 in [2] was 19.6 µM (active); in test [12], 12 µM (active); in test [13], 38 µM (active); in [14], 3.88 µM (active). Moreover, the call in test [10], in test [3], in test [4], in test [7], in [9] and in [11] was inactive.

Consider `CC(C)(C1CCC(O)CC1)C1CCC(O)CC1` (configuration not stated), for which the result in test [1] was inactive.

For the molecule `OC(Cc1ccccc1Cl)(Cn1cncn1)C1(Cl)CC1` (configuration not stated), the molecule was called inactive in test [2].

`N#CS`: the call in test [2] was inactive.

For `C#CCOC(=O)/C=C(C)/C=C/CC(C)CCCC(C)C` (configuration not stated), in test [2], the call was inactive.

Take `O=c1oc2ccccc2c(O)c1C(CC(O)c1ccc(-c2ccc(Br)cc2)cc1)c1ccccc1` (configuration not stated): the call in test [1], in test [2] and in test [15] was inactive. Also, the figures for the AC50 (with PGR (gene 5241); in [14]) were 23.9 µM (active) and 7.76 µM (active), respectively.

Consider `Oc1cc(Cl)c(Cl)cc1Cl`, for which the outcome in test [2] and in [12] was inactive. Besides, the AC50 in test [9] is 43.8 µM (active).

On to `Nc1ccc(N)cc1`, for which the AC50 is 25 µM (active) in test [2] and 31.7 µM (active) in test [16]. For the same molecule, the result in test [9] was inactive.

With `CCCCCCCCCCCCCCC(Br)C(=O)O` (configuration not stated), in [10], the molecule was called inactive.

In the case of `CCOP(=O)(OCC)OC(=CCl)c1ccc(Cl)cc1Cl`, the molecule was classed as inactive in [1] and in [15]. Besides, the AC50 with PGR (gene 5241) is 42.9 µM (active); in test [14], 25 µM (active); in test [17] it was 10.9 µM (active); in test [18] it was 25 µM (active).

In the case of `[Cl][Sn]([c]1ccccc1)([c]1ccccc1)[c]1ccccc1`, the molecule was classed as inactive in [2]. In addition, the AC50 in [14] is 3.31 µM (active); in [8], 2.42 µM (active).
